5 compounds from PubChem BioAssay can be followed below.

The nature of test [1]: polyglutamine-triggered caspase-3 activation inhibitors, cell-based (AID 1583). As to conditions: polyglutamine-induced caspase-3 activation, cell assay; stronger effect = higher value;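 tested at 10 µM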.
Test [2] can be described thus: suppressors of polyQ aggregation in yeast, 75Q-TubU reporter (AID 1593). As to conditions: Yeast 75Q polyglutamine aggregation reporter.
Test [3] is described as follows: rescue of polyQ-huntingtin neuronal dysfunction in worms, whole organism, C. elegans mechanosensory neurons, N-terminal huntingtin (AID 1599). As to conditions: touch response, stronger effect = higher value.
Test [4] can be described thus: inhibitors of mitochondrial cytochrome c release, biochemical, purified mitochondria (AID 1603).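 Note: mouse liver mitochondria challenged with calcium chloride; signal normalized to the plate average as 100%.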 The settings on record: stronger effect = lower value.
Test [5] is described as follows: inhibitors of polyQ protein aggregation (AID 1604). The settings on record: polyglutamine-induced protein aggregation inhibition assay; stronger effect = higher value; tested at 2.5 µM.
Test [6] is described as follows: enhancers of glutamate uptake in motor neurons, MN-1 cell line (AID 1612).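 Note: tested at 1 µM final; 0% = mean of DMSO vehicle wells on each plate; positive means more glutamate uptake than control and negative means less.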 As to conditions: MN-1 motor neuron cells, stronger effect = higher value.
Test [7] in a line: suppressors of polyglutamine aggregation in yeast, 75Q-TubH (AID 1616). As to conditions: S. cerevisiae 75Q-TubH polyglutamine aggregation suppression; stronger effect = higher value.
Test [8] in a line: hESC survival regulators, cell-based (AID 493140; call rule not given here;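 note: cells exposed to compounds for four days before counting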). As to conditions: human embryonic stem cell survival screen; stronger effect = higher value.
Test [9] is described as follows: Cy5 fluorescence interference with SSB-bound oligo, artefact control for HCV NS3 helicase inhibitor project, biochemical, NIH Clinical Collection, E. coli SSB (AID 743268; call rule not given here).
The test system of test [10] is Hepatitis C virus NS3 helicase. Put plainly: HCV NS3 helicase inhibitors, primary screen, biochemical, fluorescence polarization, NIH Clinical Collection (AID 743270; call rule not given here). The settings on record: NS3 helicase binding to Cy5-dT15 DNA, stronger effect = higher value, concentration not given here. (In general: Fluorescence polarisation rises when a labelled molecule tumbles more slowly, as on binding a larger partner.)

Test [11] addresses Single-stranded DNA-binding protein (Escherichia coli (strain K12)) (UniProt P0AGE0). Put plainly: E. coli SSB displacement from DNA, counter-screen for HCV NS3 helicase inhibitor project, biochemical, fluorescence polarization, NIH Clinical Collection (AID 743271; in the data active = inhibition above about 28%). As to conditions: stronger effect = higher value, concentration not given here. In general terms: Counterscreens check selectivity or assay interference.

Test [12] is described as follows: fluorescence interference in NS3h assay format, artefact control for HCV NS3 helicase inhibitor project, biochemical, NIH Clinical Collection (AID 743272; call rule not given here;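 note: HCV NS3 helicase with a Cy5 labelled single stranded DNA probe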). The settings on record: fluorescence interference counterscreen, stronger effect = lower value.
A short description of test [13]: modulation of C. elegans fzo-1 (AID 1259413; call rule not given here;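 note: fzo-1 mutant C. elegans worms in liquid wells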). The settings on record: C. elegans fzo-1 modulator screen, mean read-out; stronger effect = higher value.
A short description of test [14]: viability rescue of complex I mutant cybrids, primary screen, cell-based, galactose medium, ATP luminescence (AID 1645843;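 active = z-score of at least 1.8 in each of two replicates, scored against plate mean and spread of sample wells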;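 note: positive z means more ATP and so rescue of galactose-driven cybrid death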). The settings on record: complex I mutant cybrid cells, 72 h, stronger effect = higher value.
Test [15] has as its system F380Y/beta1. Kind of test: modulators of BK channel variants, profiling panel, selectivity assay, cell-based, U2OS BacMam, thallium flux, beta subunits (AID 1259406).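 Note: initial slope of Thallos dye fluorescence rise after thallium is added; log ratio against the mean of 0.3% DMSO vehicle wells on the same plate.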 As to conditions: at 30 µM.
The test system of test [16] is F380Y/beta4. The test is described as above. The settings on record: at 30 µM.
The subject of test [17] is R275C/beta4. Described as above. As to conditions: at 30 µM.
Test [18] concerns R275C/Slo1WT/beta2. The description is as above. The settings on record: at 30 µM.
Test [19] can be described thus: liver-stage malaria parasite growth inhibition, primary screen, cell-based, HepG2, luciferase luminescence, HepG2 viability (AID 624349; in the data active = parasite load remaining mostly below about 12%, no sharp cut-off; inactive = mostly above about 10%;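 note: 100% = mean of DMSO negative control wells on the same plate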). The settings on record: P. berghei liver stage in HepG2, luciferase luminescence, concentration not given here; parasite load remaining: stronger effect = lower value; viability: measured here: HepG2 viability without parasites.

Values joined by “and” are separate entries in the source; they are usually repeats but may differ in a detail not shown here. Equal values may be shown once. For part of these data: Entries with a potency or affinity are not part of this list. The source holds several records for some structures; these can differ, active in one and inactive in another. Active and inactive are the calls of the source.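 Rule for the calls, unless noted: active = thallium flux through the channel raised or lowered by more than 3 SD from vehicle-only wells, actives on both sides; inactive = the rest.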

For orientation: inhibition means the relative decrease from the control value, in per cent. Broadly, the viability is a read-out of living cells in per cent, often relative to untreated cells.

Turning to `Cc1ccccc1C(OCCN(C)C)c1ccccc1` (configuration not stated), the inhibition in test [1] is -34.1%; in test [10], -10.4% (inactive) and -11.4% (inactive); in [11], -0.48% (inactive) and -2.76% (inactive). Besides, in test [2], the score came to 1.23. For the same compound, the rescue above control in test [3] was -6.28. In addition, in [4], the cytochrome c release ratio is 1.72. For the same compound, in test [5], the inhibition of aggregation came to 70.1%. The glutamate uptake change in test [6] is 36.2%. The same compound returned an aggregation suppression score in test [7] of 1.25. Moreover, the survival in test [8] was 11.9 (inactive). For the same compound, the fluorescence ratio is 0.78 (active) and 1.01 (inactive) in test [9]; 0.88 (inactive) and 1.01 (inactive) in [12]. For the same compound, the mean signal in test [13] was 231 (inactive). For the same compound, the z-score in test [14] is -0.455 (inactive) and 0.28 (inactive) and 1.22 (inactive). The log fold change Tl+ flux in test [15] is 0.00351 (inactive) and 0.0509 (inactive); in test [16], 0.102 (inactive) and 0.0432 (inactive); in test [17], 0.0108 (inactive) and 0.0539 (inactive); in [18] it was 0.0116 (inactive) and 0.0357 (inactive).

In the case of `COC(=O)Nc1nc2ccc(C(=O)c3ccccc3)cc2[nH]1`, the inhibition in test [1] was -5.42%; in [10] it was -15.9% (inactive); in [11] it was -8.87% (inactive). The same compound came in with a score in test [2] of 0.63. In test [3], this compound had a rescue above control of -9.11. Further, the cytochrome c release ratio in test [4] worked out at 0.9. This compound also showed an inhibition of aggregation in [5] of 83.3%. Moreover, the glutamate uptake change in test [6] is -29.4%. In test [7], this compound had an aggregation suppression score of 0.598. In test [8], the survival is 1 (inactive). Besides, the fluorescence ratio in test [9] is 1.04 (inactive); in test [12], 0.98 (inactive). Further, the mean signal in test [13] is 274 (inactive). Moreover, in [14], the z-score is 0.145 (inactive) and 0.665 (inactive) and -1.08 (inactive). For the same compound, the log fold change Tl+ flux was 0.0198 (inactive) in test [15], -0.0277 (inactive) in [16], -0.0663 (inactive) in test [17] and 0.008 (inactive) in [18].

Regarding `OCCN1CCN(CCCN2c3ccccc3Sc3ccc(C(F)(F)F)cc32)CC1`, the results for the inhibition in test [1], in test [10] and in test [11] were -7.66%, -6.33% (inactive) and 5.91% (inactive), respectively. In [2], this compound gave a score of 1.32. Moreover, the rescue above control in [3] came to 0. The cytochrome c release ratio in [4] was 2.24. Further, the inhibition of aggregation in test [5] amounted to 51.3%. In test [6], the glutamate uptake change was -9.51%. The compound also showed an aggregation suppression score in [7] of 1.51. Further, in [8], the survival was 5.33 (inactive). The fluorescence ratio is 0.8 (active) in test [9] and 0.82 (inactive) in [12]. Besides, the mean signal in test [13] was 243 (inactive). Also, the z-score in test [14] was -1.04 (inactive) and -1.87 (inactive) and -0.735 (inactive). The log fold change Tl+ flux in test [15] is 0.117 (active); in test [16], 0.354 (active); in test [17] it was 0.23 (active); in [18], -0.0356 (inactive).

Regarding `CN[C@H]1CC[C@@H](c2ccc(Cl)c(Cl)c2)c2ccccc21`, the mean signal in test [13] is 250 (inactive). Also, the z-score in [14] is -1.29 (inactive) and -1.52 (inactive) and -0.69 (inactive). Moreover, the log fold change Tl+ flux in [15] is 0.844 (active) and 0.685 (active); in test [16], 1.13 (active) and 1.04 (active); in test [17] it was 0.997 (active) and 0.996 (active); in test [18], 0.019 (inactive) and -0.2 (active).

With `CN1CCCC(n2nc(Cc3ccc(Cl)cc3)c3ccccc3c2=O)CC1` (configuration not stated), the parasite load remaining in test [19] is 30% (inactive) and 46.4% (inactive) and 19.4% (inactive). The viability in [19] is 75.4% and 180% and 64.4%. Besides, the values for the fluorescence ratio in [9] and in test [12] were 1.03 (inactive) and 0.97 (inactive), respectively. In addition, the inhibition in [10] was -6.73% (inactive); in [11], 0.67% (inactive). Also, the mean signal in [13] was 269 (inactive). In addition, in [14], the z-score is -0.51 (inactive). The log fold change Tl+ flux in [15] was 0.109 (active); in test [16], 0.258 (active); in test [17], 0.0595 (inactive); in test [18], 0.0667 (inactive).
